Assay results taken from PubChem BioAssay.
Calls of active or inactive are those of the source.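 The calls were made as follows, unless noted: active = visual image review flags a hit and inhibition of aggregation exceeds 20%; inconclusive = visual hit but inhibition at or below 20%; inactive = no hit on visual image review.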

Columns and labels:
[1] = inhibitors of TNFa-induced NFkB p65 translocation, primary screen, imaging, HUVEC, MLSMR starter and 10KST1 sets (AID 438;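 active = inhibition above 20% together with a positive visual image hit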;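 also: compound added about 3h40 before a 20 min TNFalpha stimulation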;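 as to inhibition: signal is the nuclear over cytoplasmic p65 intensity ratio per well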); conditions: HUVEC TNFa-induced p65 nuclear translocation; cell count: measured here: nuclei count (cytotoxicity indicator), at 2.08 µM; inhibition: at 2 µM, stronger effect = higher value, 0% TNFa-plus-vehicle, 100% no-TNFa wells
[2] = inhibitors of mutant huntingtin aggregation, primary screen, imaging, exon1htt(103Q)mCFP cells, high-content imaging (AID 483); conditions: exon1htt(103Q)mCFP cell line, aggregate imaging, at 2 µM; inhibition of aggregation: stronger effect = higher value; nuclei count: measured here: cell count, toxicity;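 also: compound exposure lasted 3 days before fixation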;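 as to nuclei count: percent of the per-plate median nuclei count of sample wells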
[3] = inhibitors of E-selectin induction by TNFa, primary screen, imaging, HUVEC, immunofluorescence, MLSMR starter and 10KST1 sets (AID 487;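 active = visually confirmed hit in the image check and inhibition above 20%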;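 as to inhibition: signal is fraction of cell area covered by stained E-selectin grains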;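 as to nuclei count: 100% = median nuclei count of all wells on the same plate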); conditions: HUVEC TNFalpha-induced E-selectin immunofluorescence imaging, at 2 µM; inhibition: stronger effect = higher value; nuclei count: measured here: cell number, toxicity
[4] = target: Voltage-gated potassium channel subunit beta-2 (Rattus norvegicus) (UniProt P62483); test: KvBeta enzyme negative modulators, primary screen, biochemical, NADPH fluorescence (AID 622;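 active = fluorescence slope higher than the sample average by over 3 SD, cut at about -0.22 in these data, passing the limit was not always enough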;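 also: slope of raw intensity against log time taken from 70 to 1610 s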); conditions: recombinant KvBeta, 4-cyanobenzaldehyde reduction, at 10 µM, stronger effect = higher value
Chain of Voltage-gated potassium channel subunit beta-2 (Rattus norvegicus) (P62483 whole entry, looked up): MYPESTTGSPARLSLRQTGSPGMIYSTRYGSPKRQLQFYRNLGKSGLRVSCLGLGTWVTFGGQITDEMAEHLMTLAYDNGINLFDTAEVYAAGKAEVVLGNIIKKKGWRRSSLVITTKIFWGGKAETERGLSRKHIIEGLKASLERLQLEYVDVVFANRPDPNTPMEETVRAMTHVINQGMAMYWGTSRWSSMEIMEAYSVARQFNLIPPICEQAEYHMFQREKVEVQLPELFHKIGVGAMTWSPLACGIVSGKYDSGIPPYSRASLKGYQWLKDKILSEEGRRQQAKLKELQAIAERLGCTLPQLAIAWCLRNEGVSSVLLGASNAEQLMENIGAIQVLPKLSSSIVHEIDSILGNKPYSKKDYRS

[5] = target: Voltage-gated potassium channel subunit beta-2 (Rattus norvegicus) (UniProt P62483); test: KvBeta positive modulators, primary screen, biochemical, NADPH fluorescence (AID 623;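 active = NADPH fluorescence slope more negative than the mean of all samples by about 3 SD, 99.7% confidence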;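 also: fluorescence intensity change per second fitted from 20 to 320 s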); conditions: Recombinant KvBeta, NADPH fluorescence decrease slope, 10 min; at 10 µM; stronger effect = lower value
[6] = target: Alpha-2C adrenergic receptor (Homo sapiens) (UniProt P18825); test: modulators of alpha2C/GIRK thallium flux, primary screen, cell-based, HEK293 alpha2C/GIRK1/2 (AID 624;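 active = fluorescence slope after compound addition differing from the mean of all screened samples at 99.7% confidence, in either direction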;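 also: slope of fluorescence ratio to pre-addition baseline per second over 15 to 24 s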); conditions: thallium flux BTC fluorescence, at 10 µM, actives lie on both sides
Chain of Alpha-2C adrenergic receptor (Homo sapiens) (P18825 whole entry, looked up): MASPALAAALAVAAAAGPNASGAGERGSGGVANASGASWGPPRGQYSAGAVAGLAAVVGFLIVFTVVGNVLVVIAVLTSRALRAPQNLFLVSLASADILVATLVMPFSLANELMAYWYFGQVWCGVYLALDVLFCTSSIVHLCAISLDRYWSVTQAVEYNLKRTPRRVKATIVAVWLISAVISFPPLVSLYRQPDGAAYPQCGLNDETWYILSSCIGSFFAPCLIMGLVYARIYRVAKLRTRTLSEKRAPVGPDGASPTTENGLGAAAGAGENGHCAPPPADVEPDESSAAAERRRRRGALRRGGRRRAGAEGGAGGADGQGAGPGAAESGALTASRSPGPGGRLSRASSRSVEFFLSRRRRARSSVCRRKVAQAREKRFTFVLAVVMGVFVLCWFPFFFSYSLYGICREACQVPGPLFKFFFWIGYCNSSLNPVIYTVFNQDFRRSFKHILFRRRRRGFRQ

[7] = inhibitors of Sendai virus-induced IRF3 signaling, primary screen, TLR/RLR signaling modifier project, cell-based, Sendai virus stimulus, luciferase, 10K MLSCN set (AID 602276;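 active = inhibition at or above 50% at 10 µM; inactive = inhibition below 50%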;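 also: firefly luciferase from ISG56 promoter only with Renilla not read in this screen; 0% = Sendai virus plus DMSO and 100% = medium plus DMSO without virus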); conditions: HEK293 RL24 IRF3 luciferase reporter, at 10 µM, stronger effect = higher value
[8] = inhibitors of poly I:C-induced TLR3 signaling, primary screen, cell-based, poly I:C stimulus, luciferase, 10K MLSCN set (AID 602277;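 active = inhibition of the reporter signal at or above 50%; inactive = inhibition below 50%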); conditions: HEK293-TLR3 RL24 IRF3 luciferase reporter, at 10 µM, stronger effect = higher value

Compound	cell count [1]	inhibition [1]	inhibition of aggregation [2]	nuclei count [2]	inhibition [3]	nuclei count [3]	fluorescence slope [4]	NADPH fluorescence slope [5]	slope [6]	inhibition [7]	inhibition [8]
Cc1csc2ncc(C(=O)N3CCc4ccccc43)c(=O)n12	601	5.3% (inactive)	-17% (inactive)	104%	10% (inactive)	110%	-0.551 (inactive)	-4.3e-05 (inactive)	0.00571 (inactive)	11.1% (inactive)	39.2% (inactive)
Cc1cccc2cc(CN(CC3CCCO3)C(=O)c3cnccn3)c(=O)[nH]c12 (configuration not stated)	257	18.6% (inactive)	5.3% (inactive)	45.1%	-41% (inactive)	113%	-0.401 (inactive)	-9.9e-06 (inactive)	0.00355 (inactive)	8.77% (inactive)	32.1% (inactive)
O=C(Nc1ccccc1-c1ccccc1)NC1CCN(C(=O)N2CCOCC2)CC1	497	0% (inactive)	-19.4% (inactive)	113%	6.6% (inactive)	96.7%	-0.5 (inactive)	-4.4e-05 (inactive)	0.00404 (inactive)	13.4% (inactive)	18.7% (inactive)
O=C1CC(N2CCN(C3CCc4ccccc4C3)CC2)C(=O)N1c1ccccc1 (configuration not stated)	288	4% (inactive)	0.8% (inactive)	88.6%	6.6% (inactive)	121%	-0.378 (inactive)	-9.9e-05 (inactive)	0.00552 (inactive)	17.3% (inactive)	28.1% (inactive)
CCOC(=O)CSc1nnc(CCc2nc3ccccc3[nH]2)n1C	349	-1% (inactive)	23.8% (inactive)	73%	12.7% (inactive)	93.2%	-0.441 (inactive)	-2.8e-05 (inactive)	0.00684 (inactive)	-7.44% (inactive)	100% (active)
Cc1nc(NC(=O)C23CCC(C)(C(=O)O2)C3(C)C)sc1C (configuration not stated)	595	-13.1% (inactive)	15.4% (inactive)	105%	-22.1% (inactive)	106%	-0.462 (inactive)	8.7e-06 (inactive)	0.00641 (inactive)	12.9% (inactive)	29.5% (inactive)
COc1ccc(C2N(C(=O)c3ccccc3)CCN2C(=O)c2ccccc2)cc1	488	-13.6% (inactive)	-2.8% (inactive)	71.9%	-13.7% (inactive)	92.4%	-0.427 (inactive)	-7.3e-05 (inactive)	0.00622 (inactive)	7.08% (inactive)	24.3% (inactive)
